Assay results as given in PubChem BioAssay (NCATS).
Records with an inconclusive call do not appear. Activity calls are given as the source filed them. Calls come from the whole dose curve; as a rule, active = well fitted cell-killing curve with a large enough effect; inconclusive = small, poorly fitted or top-dose-only effect; inactive = flat fitted curve, though single readings scatter.

Tests used:
[1] = OV-KATE Cancer Cell Toxicity qHTS against the NCATS CANVASS Library (AID 1347345); details: OV-KATE cells viability, CellTiter-Glo luminescence, 72 h
Text: (§1) Natural products and their derivatives continue to be wellsprings of nascent therapeutic potential. However, many laboratories have limited resources for biological evaluation, leaving their previously isolated or synthesized compounds largely or completely untested. To address this issue, the Canvass library of natural products was assembled (https://tripod.nih.gov/canvass), in collaboration with academic and industry researchers, for quantitative high-throughput screening (qHTS) across a diverse set of cell-based and biochemical assays. The pure (>85% purity by liquid chromatography/mass spectrometry [LC/MS]) Canvass library of 346 natural products were submitted by 45 academic laboratories and companies around the world. […] The library was formatted into 1536-well plates and evaluated in 50 qHTS (in an 11-pnt concentration series) bioassays with broad scope of disease-relevant mechanisms. The resulting data set from 50 different assays was then systematically analyzed to identify overall trends and specific natural products with interesting biological activities. […]
(§2) Cancer Cell Toxicity protocol for cell lines COV-362, OV-KATE, OV-SAHO, UWB1.289, UWB1.289-WTBRCA1, HEK-293, HPAF-II, Panc-1005, SW1088, or U-118MG. […] Luminescence signal was acquired via the ViewLux plate reader (PerkinElmer) using a clear filter, 2 second exposure and 2x binning settings.

[2] = HPAF-II Cancer Cell Toxicity qHTS against the NCATS CANVASS Library (AID 1347346); details: HPAF-II viability, CellTiter-Glo ATP luminescence, 72 h; note: nearly all actives have a fitted effect of over 55% in size
Summary of the method: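 Luminescence from CellTiter-Glo, added after 72 h compound exposure and a 15 min room-temperature incubation, served as the viability readout. HPAF-II cells (1000/well) received an 11-point concentration series.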

[3] = UWB1.289 Cancer Cell Toxicity qHTS against the NCATS CANVASS Library (AID 1347347); details: UWB1.289 viability, CellTiter-Glo luminescence, 72 h; note: nearly all actives have a fitted effect of over 60% in size
Summary of the method: (§3)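 Step one: seed 1000 cells per well. Step two: incubate 4 h. Step three: add test compounds in 11 concentrations. Step four: culture 72 h, then add CellTiter-Glo and record luminescence after 15min.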

[4] = OV-SAHO Cancer Cell Toxicity qHTS against the NCATS CANVASS Library (AID 1347348); details: OV-SAHO viability, CellTiter-Glo luminescence, 72 h; note: nearly all actives have a fitted effect of over 55% in size
Summary of the method: as §3

[5] = Panc-1005 Cancer Cell Toxicity qHTS against the NCATS CANVASS Library (AID 1347349); details: Panc-1005 viability, CellTiter-Glo luminescence, 72 h; note: nearly all actives have a fitted effect of over 60% in size
Summary of the method: as §3

[6] = SW1088 Cancer Cell Toxicity qHTS against the NCATS CANVASS Library (AID 1347350); details: SW1088 viability, CellTiter-Glo luminescence, 72 h; note: nearly all actives have a fitted effect of over 75% in size
Text: as §1, §2

[7] = U-118MG Cancer Cell Toxicity qHTS against the NCATS CANVASS Library (AID 1347351); details: U-118MG viability, CellTiter-Glo luminescence, 72 h
Summary of the method: as §3

[8] = COV-362 Cancer Cell Toxicity qHTS against the NCATS CANVASS Library (AID 1347352); details: COV-362 viability, CellTiter-Glo luminescence, 72 h
Summary of the method: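 Luminescent ATP read-out (CellTiter-Glo, 15min at room temperature) measures survival after cells face an 11-point compound series for 72 hours at 37 degrees C/5% CO2.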

[9] = A2780 Cisplatin Sensitive Ovarian Cancer Cell Toxicity qHTS against the NCATS CANVASS Library (AID 1347353); details: A2780 ovarian cancer viability, ATPLite luminescence, 72 h; note: nearly all actives have a fitted effect of over 60% in size
Summary of the method: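 Luminescent ATP content (ATPLite, 10 min at room temperature) served as the read-out after cells had been exposed to compounds for 72 hours at 37 °C. Dosing followed an 11-point concentration series.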

Measured: Potency
Potency is the fitted concentration of half-maximal effect.

CC(C)CC(=O)c1c(O)cc2c(c1O)C(CC(C)C)C1=C(O2)C(C)(C)C(=O)C(C)(C)C1=O (centres undefined)
active: [1] 18.8 µM | [2] 13.3 µM | [3] 13.3 µM | [4] 11.8 µM | [5] 14.9 µM | [6] 7.49 µM | [7] 10.6 µM | [8] 13.3 µM | [9] 16.6 µM
